A selection: hits, their analogues and other compounds. The true share with any hit is near 2%.
PKA-R1A activ: PKA-R1A complex activation; P00514+P68181; PKA-R1A dissociation, Cy5-IP20 fluorescence polarization; scaled: DMSO 0%, 113 µM cGMP 100%; activation, % at 11.4 µM; 340,000 tested, 0.083% active; AID 504707;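 active = percent activation above the mean of all tested compounds plus 3 SD, cut at about 19% in these data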;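 also: higher means more PKAc released from R1A so a rise in polarization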
Mot1-301 SUMO: SUMOylation pathway inhibition by Mot1-301 growth rescue; S. cerevisiae Mot1-301 growth rescue, ATP luminescence, 38.5C; percent above DMSO median, 100 means doubled; growth rescue, % at 18.8 µM; 320,000 tested, 1% active;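 active = every valid replicate shows activation above 250% relative to neutral control wells; inactive = the rest, any valid replicate at or below 250%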;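 also: OY570 slx delta 5 strain wells were the positive control but not used for scaling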
MsrA inhibitor: inhibitors of bovine MsrA. purified bovine MsrA, absorbance read-out. inhibition, % at 15.5 µM. 360,000 tested, 0.75% active. AID 651718;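 also: 0% = vehicle wells with enzyme and 100% = reference inhibitor wells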
MsrA act: bovine methionine sulfoxide reductase A activation; purified bovine MsrA, absorbance read-out; 360,000 tested, 0.3% active; activation, % at 10.6 µM; in the data active = activation above about 7.5%;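 also: 0% = vehicle and 100% = reference activator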
PKA-R2B act: activates the human PKA-R2B holoenzyme complex; P22694+P31323; PKA-R2B holoenzyme dissociation, Cy5-IP20 fluorescence polarization; R2B truncated from residue 108, S112A mutant; 0% DMSO only, 100% 113 µM cGMP; activation, % at 11.4 µM; 340,000 tested, 0.079% active; AID 504700;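 active = activation above a cutoff set at the mean over all compounds plus 3 SD, cut at about 18% in these data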;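 also: higher means more holoenzyme dissociation and a rise in polarization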
Target sequence (P31323 whole entry, looked up, other chains not shown, the tested form may be a part): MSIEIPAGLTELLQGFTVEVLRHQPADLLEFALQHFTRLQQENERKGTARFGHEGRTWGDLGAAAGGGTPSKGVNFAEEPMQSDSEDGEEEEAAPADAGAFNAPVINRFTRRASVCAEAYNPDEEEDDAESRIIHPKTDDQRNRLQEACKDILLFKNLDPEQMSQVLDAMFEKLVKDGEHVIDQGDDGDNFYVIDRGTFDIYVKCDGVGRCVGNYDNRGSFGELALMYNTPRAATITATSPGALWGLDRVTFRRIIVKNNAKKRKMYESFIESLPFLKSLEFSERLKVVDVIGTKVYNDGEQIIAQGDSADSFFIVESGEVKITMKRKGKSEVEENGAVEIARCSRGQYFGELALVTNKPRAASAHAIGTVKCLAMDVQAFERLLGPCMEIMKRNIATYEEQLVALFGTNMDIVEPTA
MsrA conf: confirmation of bovine MsrA inhibitors. shares compounds with MsrA inhibitor. purified bovine MsrA, absorbance read-out. inhibition, % at 15.5 µM. 2,300 tested, 41% active;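 also: coupled to thioredoxin reductase with NADPH and selenocystamine and DMSO as substrate; 0% = vehicle only and 100% = full effect of reference inhibitor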
An asterisk follows results filed as active; nt = not tested or not shown. Rule as the data show it, unless noted: active = inhibition above about 4.5%; inactive = the rest.

SMILES	PKA-R1A activ	Mot1-301 SUMO	MsrA inhibitor	MsrA act	PKA-R2B act	MsrA conf
Fc1cccc(CNCCc2c[nH]c3ccccc23)c1	-9	-13	1	-1	0	nt
O=C1NC(=O)N(Cc2cccs2)C(=O)/C1=C/c1ccc(N2CCOCC2)cc1	-9	23	4.7*	-8	-3	3
COc1cc(/C=C2\C(=O)NC(=O)N(CCc3ccc(F)cc3)C2=O)ccc1O	2	2	7.6*	-13	-7	4
CCCCN1C(=O)/C(=C/c2ccc(N(C)C)cc2)C(=O)N(Cc2ccco2)C1=O	-4	3	5.3*	-5	4	5.5*
COc1ccc(/C=N/N=C(/N)N[N+](=O)[O-])c(OC)c1	2	-5	7.9*	-5	-5	5.6*
COc1ccc(OC)c(-n2c(O)c(C=Nc3c(C)n(C)n(-c4ccccc4)c3=O)c(=O)[nH]c2=O)c1	-2	35	4	-4	2	nt
O=C(NC1CN2CCC1CC2)c1ccc(Cl)cc1 (centres undefined)	nt	nt	-2	nt	nt	nt
COc1ccccc1-n1c(O)c(C=Nc2c(C)n(C)n(-c3ccccc3)c2=O)c(=O)[nH]c1=O	-2	7	5.4*	-4	9	4.8*
CCN(CC)c1ccc(/C=C2\C(=O)NC(=O)N(Cc3ccco3)C2=O)cc1	-2	13	4	-6	-2	nt
COc1ccccc1N	nt	nt	0	nt	nt	nt
CSc1nc(N)c(N=Nc2ccc([As](=O)(O)O)cc2)c(=O)[nH]1	-3	366	82*	-6	4	86*
O=C(NCCN1CCC2(CC1)C(=O)NCN2c1ccccc1)c1ccc(F)c(F)c1	nt	nt	1	nt	nt	nt
COc1cc(C(=O)NN=Cc2ccc(N(CCCl)CCCl)cc2)cc(OC)c1OC	5	nt	5.2*	-6	-9	4
CC1=CC(=C2C(=O)NC(=O)NC2=O)C=C(C(F)(F)F)N1Cc1ccccc1	-9	7	-1	-8	-4	nt
O=c1[nH]c(=S)n(-c2ccccc2)c(O)c1C=NCCN1CCNCC1	3	-4	5.4*	-4	-11	2

Screening data deposited in PubChem by several laboratories.
